# Test results taken from PubChem BioAssay (NCATS).
# Inconclusive results are not listed. A call without a number means that no potency is given here. Activity calls are given as the source filed them. The call rests on the fitted dose curve; in most records, active means well fitted curve in the direction sought with a large enough effect; inconclusive means small, poorly fitted or top-dose-only effect, or another doubt; inactive means no such curve, though single readings can be large; an effect the other way counts as inactive or inconclusive.
# Columns and labels:
# [1] = target: Glutathione peroxidase 1 (Homo sapiens) (UniProt P07203); assay: Primary qHTS Assay for Inhibitors of Recombinant Selenoprotein Glutathione Peroxidase 1 (GPX1) (AID 1845191); conditions: recombinant GPX1, GR-coupled NADPH fluorescence, 15 min; series mostly up to 48.8 µM; further: nearly all actives have a fitted effect of over 65% in size
# Outline: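 GR-coupled readout: NADPH consumption tracked by fluorescence, ex 340/em 450 nm, at t=0 and after 15 min at RT. Final mix 10 nM GPX1, 1 mM GSH, 0.5 mM CHP, 0.5 mM NADPH, 100 nM GR, 0.01% BSA, following 30 min enzyme–compound preincubation.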
# [2] = target: Phospholipid hydroperoxide glutathione peroxidase GPX4 (Homo sapiens) (UniProt P36969); assay: Primary qHTS Assay for Inhibitors of Recombinant Selenoprotein Glutathione Peroxidase 4 (GPX4) (AID 1845192); conditions: recombinant GPX4, GR-coupled NADPH fluorescence, 15 min; series mostly up to 50 µM; further: nearly all actives have a fitted effect of over 65% in size; further: potency means the concentration at half of the fitted maximal effect
# Outline: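 Steps: GPX4 plus compound, 30 min RT; add GR/GSH/NADPH master mix; start with cumene hydroperoxide; read 340/450 nm fluorescence at 0 and 15 min. Finals were 200 nM GPX4, 1 mM GSH, 0.5 mM CHP, 0.5 mM NADPH, 100 nM GR.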
# [3] = target: Luciferin 4-monooxygenase (Photinus pyralis) (UniProt P08659); assay: Primary firefly luciferase (FLuc) qHTS assay for identification of artifact compounds. (AID 1845220); conditions: purified firefly luciferase, luminescence, 5 min; series mostly up to 54.1 µM; further: nearly all actives have a fitted effect of over 60% in size
# Outline: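 Titrated compounds were incubated 15 min at RT, protected from light, with luciferin and ATP at 10 uM; reaction started with 10 nM FLuc, luminescence imaged at 5 min, and concentration-response fitted by Hill equation.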
# [4] = Primary fluorescence-based thiol-reactive (MSTI) qHTS assay for identification of artifact compounds. (AID 1845221); conditions: MSTI thiol-reactivity probe, 1 h; series mostly up to 53.8 µM;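 further: thiol-reactive compounds lower the probe fluorescence signal; nearly all actives have a fitted effect of over 65% in size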
# Outline: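 One-hour, room-temperature, dark incubation of compound with 4 uM MSTI in PBS (pH 7.4, 2% DMSO) precedes a fluorescence read at 525 nm excitation, 598 nm emission; Hill-equation fitting yields concentration-response values.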
# [5] = test system: Nanoluciferase (engineered Oplophorus gracilirostris luciferase); assay: Primary Nanoluciferase (NLuc) qHTS assay for identification of artifact compounds. (AID 1845222); conditions: NLuc-conditioned medium, Nano-Glo luminescence, 5 min; series mostly up to 54.1 µM;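 further: NLuc secreted into diluted conditioned medium of S16 cells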
# Outline: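 qHTS format, against NLuc in S16 cell-conditioned medium. Nano-Glo substrate 1:100 was added after 15 min at room temperature. Luminescence was taken after a further 5 min.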
# [6] = Primary redox qHTS assay for identification of artifact compounds. (AID 1845223); conditions: Amplex Red/HRP redox cycling with DTT, fluorescence; series mostly up to 53.8 µM
# Outline: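 Redox-cycling detection via DTT (250 uM final) oxidation coupled to Amplex Red (25 uM)/HRP (250 mU/mL) in HBSS. 15 min preincubation plus 30 min after DTT, room temperature. Ex/Em 525/598 nm; 4-parameter Hill fit against DMSO and 10 uM DA3003.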
# [7] = Quantitative High-Throughput drug screen in 47 multiple myeloma cell lines against the NCATS MIPE library collection: FR4_PLB cell viability assay (AID 1918924; further: potency means the concentration at half of the fitted maximal effect; nearly all actives have a fitted effect of over 35% in size); conditions: FR4_PLB myeloma cells viability, CellTiter-Glo ATP, 48 h; series mostly up to 45.8 µM
# Outline: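 We plated 500 myeloma cells per well, pinned in MIPE 4.0 compounds, and incubated for 48 hours at 37C. ATP was then quantified with CellTiter-Glo, with DMSO and media-only wells defining 100% and 0%.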
# [8] = Quantitative High-Throughput drug screen in 47 multiple myeloma cell lines against the NCATS MIPE library collection: Delta47_JCRB cell viability assay (AID 1918925; further: potency means the concentration at half of the fitted maximal effect; nearly all actives have a fitted effect of over 45% in size); conditions: Delta47 myeloma viability, CellTiter-Glo ATP, 48 h; series mostly up to 45.8 µM
# Outline: (§1)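 qHTS of the MIPE 4.0 collection: 500 myeloma cells/well, 48 h drug exposure at 37C in 5% CO2, then CellTiter-Glo for 5 min at room temperature before luminescence reading.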
# [9] = Quantitative High-Throughput drug screen in 47 multiple myeloma cell lines against the NCATS MIPE library collection: EJM_DSMZ cell viability assay (AID 1918926; further: potency means the concentration at half of the fitted maximal effect; nearly all actives have a fitted effect of over 30% in size); conditions: EJM myeloma cell viability, CellTiter-Glo ATP, 48 h; series mostly up to 45.8 µM
# Outline: as §1
# [10] = Quantitative High-Throughput drug screen in 47 multiple myeloma cell lines against the NCATS MIPE library collection: AMO1_DSMZ cell viability assay (AID 1918927; further: potency means the concentration at half of the fitted maximal effect; nearly all actives have a fitted effect of over 30% in size); conditions: AMO1 myeloma cells viability, CellTiter-Glo ATP luminescence, 48 h; series mostly up to 45.8 µM
# Outline: as §1
# [11] = Quantitative High-Throughput drug screen in 47 multiple myeloma cell lines against the NCATS MIPE library collection: ARP1_JJKsccF8 cell viability assay (AID 1918928; further: potency means the concentration at half of the fitted maximal effect; nearly all actives have a fitted effect of over 40% in size); conditions: ARP1 myeloma cells viability, CellTiter-Glo ATP, 48 h; series mostly up to 45.8 µM
# Outline: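 500 cells/well; MIPE 4.0 library pinned in; 48 h, 37 °C, 5% CO2; CellTiter-Glo ATP luminescence. Controls: DMSO = 100% viability, medium only = 0%.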
# [12] = Quantitative High-Throughput drug screen in 47 multiple myeloma cell lines against the NCATS MIPE library collection: ARD_JJKsccE7 cell viability assay (AID 1918929; further: potency means the concentration at half of the fitted maximal effect); conditions: ARD myeloma cell line viability, CellTiter-Glo, 48 h; series mostly up to 45.8 µM
# Outline: as §1
# Glutathione peroxidase 1 (Homo sapiens), sequence (P07203 whole entry, looked up): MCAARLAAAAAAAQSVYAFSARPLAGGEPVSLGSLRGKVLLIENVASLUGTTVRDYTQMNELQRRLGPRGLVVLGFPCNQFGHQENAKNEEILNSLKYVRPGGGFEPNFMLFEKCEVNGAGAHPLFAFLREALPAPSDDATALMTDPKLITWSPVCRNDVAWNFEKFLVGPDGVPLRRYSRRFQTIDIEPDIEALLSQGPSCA
# Phospholipid hydroperoxide glutathione peroxidase GPX4 (Homo sapiens), sequence (P36969 whole entry, looked up): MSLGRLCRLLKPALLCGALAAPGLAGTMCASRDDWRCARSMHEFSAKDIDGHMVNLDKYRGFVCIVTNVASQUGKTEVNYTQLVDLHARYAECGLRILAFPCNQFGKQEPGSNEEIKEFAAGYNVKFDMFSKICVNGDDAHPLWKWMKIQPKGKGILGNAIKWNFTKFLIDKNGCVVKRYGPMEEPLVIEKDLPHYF
compound,measurement,setting,value
Cc1ccc(N=CN(C)C=Nc2ccc(C)cc2C)c(C)c1,outcome,[1],inactive
same,Potency,[2],inactive
c1ccc2c(c1)Sc1ccccc1N2CC1CN2CCC1CC2 (stereo not given),outcome,[1],inactive
same,Potency,[2],inactive
O=C1CN2CCOC2(c2ccccc2Cl)c2cc(Cl)ccc2N1 (stereo not given),outcome,[1],inactive
same,Potency,[2],inactive
CNC(=O)Oc1cccc2ccccc12,outcome,[1],inactive
same,Potency,[2],inactive
N#Cc1nn(-c2c(Cl)cc(C(F)(F)F)cc2Cl)c(N)c1S(=O)C(F)(F)F (stereo not given),outcome,[1],inactive
same,Potency,[2],inactive
CCC(=O)O[C@H]1CC[C@H]2[C@@H]3CCC4=CC(=O)CC[C@]4(C)[C@H]3CC[C@]12C,outcome,[1],inactive
same,Potency,[2],inactive
CC1COC2(c3ccccc3Cl)c3cc(Cl)ccc3NC(=O)CN12 (stereo not given),outcome,[1],inactive
same,Potency,[2],inactive
CCC1(c2cccc(O)c2)CCCCN(C)C1 (stereo not given),outcome,[1],inactive
same,Potency,[2],inactive
COP(=O)(OC)C(O)C(Cl)(Cl)Cl (stereo not given),outcome,[1],inactive
same,Potency,[2],inactive
COP(=O)(OC)OC=C(Cl)Cl,outcome,[1],inactive
same,Potency,[2],inactive
CCC(=O)C(CCN(C)C)(c1ccccc1)c1ccccc1,outcome,[1],inactive
same,Potency,[2],inactive
CN(C)C(=O)Oc1cc(OC(=O)N(C)C)cc(C(O)CNC(C)(C)C)c1 (stereo not given),outcome,[1],inactive
same,Potency,[2],inactive
C=CCN1CC[C@]23CCCC[C@H]2[C@H]1Cc1ccc(O)cc13,outcome,[1],inactive
same,Potency,[2],inactive
O=C(O)Cc1ccccc1,outcome,[1],inactive
same,Potency,[2],inactive
CC(CC(C(N)=O)(c1ccccc1)c1ccccc1)N(C)C (stereo not given),outcome,[1],inactive
same,Potency,[2],inactive
CCOC(=O)C1(c2ccccc2)CCN(CCc2ccc(N)cc2)CC1,outcome,[1],inactive
same,Potency,[2],inactive
C#C[C@]1(O)C=C[C@H]2[C@@H]3CCC4=CC(=O)CC[C@@H]4[C@H]3CC[C@@]21CC,outcome,[1],inactive
same,Potency,[2],inactive
C[C@H](N)[C@H](O)c1ccc(O)c(O)c1,outcome,[1],inactive
same,Potency,[2],inactive
CN1C2CCC(C)(C)C1CC(OC(=O)C(O)(c1cccs1)c1cccs1)C2 (stereo not given),outcome,[1],inactive
same,Potency,[2],inactive
CCCCCCCCC(=O)NCc1ccc(O)c(OC)c1,outcome,[1],inactive
same,Potency,[2],inactive
CC1=C2[C@H]3OC(=O)[C@@H](C)[C@@H]3CC[C@@]2(C)C=CC1=O,outcome,[1],inactive
same,Potency,[2],inactive
Clc1ccc(C(OCCN2CCCCC2)c2ccccc2)cc1 (stereo not given),outcome,[1],inactive
same,Potency,[2],inactive
CC(C)[N+](C)(CCC(C(N)=O)(c1ccccc1)c1ccccc1)C(C)C,outcome,[1],inactive
same,Potency,[2],inactive
CC#C[C@]1(O)CC[C@H]2[C@@H]3C[C@H](C)C4=CC(=O)CC[C@]4(C)[C@H]3CC[C@@]21C,outcome,[1],inactive
same,Potency,[2],inactive
Oc1ccc([C@H]2CNCc3c2ccc(O)c3O)cc1O,outcome,[1],inactive
same,Potency,[2],inactive
CC[C@H]1C[C@H]2[C@@H]3CCC4=CC(=O)CC[C@@H]4[C@H]3CC[C@]2(C)[C@H]1O,outcome,[1],inactive
same,Potency,[2],inactive
same,outcome,[3],inactive
same,outcome,[4],inactive
same,outcome,[5],inactive
same,outcome,[6],inactive
CCOC(=O)c1cncn1C(C)c1ccccc1 (stereo not given),outcome,[1],inactive
same,Potency,[2],inactive
same,outcome,[3],inactive
same,outcome,[4],inactive
same,outcome,[5],inactive
same,outcome,[6],inactive
C[C@@H]1C[C@@H]([C@H](O)CC2CC(=O)NC(=O)C2)C(=O)[C@@H](C)C1,outcome,[1],inactive
same,Potency,[2],inactive
same,Potency,[7],743 nM (active)
same,Potency,[8],743 nM (active)
same,Potency,[9],3320 nM (active)
same,Potency,[10],469 nM (active)
same,Potency,[11],52.6 nM (active)
same,Potency,[12],166 nM (active)
Nc1ccccc1C(=O)OCC(O)CO (stereo not given),outcome,[1],inactive
same,Potency,[2],inactive
CC(C)(O)C(Cl)(Cl)Cl,outcome,[1],inactive
same,Potency,[2],inactive
CCOC(=O)c1ncn2c1CN(C)C(=O)c1c(I)cccc1-2,outcome,[1],inactive
same,Potency,[2],inactive
same,outcome,[3],inactive
same,outcome,[4],inactive
same,outcome,[5],inactive
same,outcome,[6],inactive
O=C(N[C@@H]1N=C(c2ccccc2F)c2cccc3c2N(CC3)C1=O)c1cc2ccccc2[nH]1,Potency,[2],inactive
same,outcome,[4],inactive
same,outcome,[5],inactive
same,outcome,[6],inactive
NC(=O)OCCCc1ccccc1,outcome,[1],inactive
same,Potency,[2],inactive
Cc1nnc2n1-c1sc(CCc3ccc(CC(C)C)cc3)cc1C(c1ccccc1Cl)=NC2C (stereo not given),outcome,[1],inactive
same,Potency,[2],25500 nM (active)
same,outcome,[3],inactive
same,outcome,[4],inactive
same,outcome,[5],inactive
same,outcome,[6],inactive
CCOC(=O)NC(C)(C)Cc1ccc(Cl)cc1,outcome,[1],inactive
same,Potency,[2],inactive
same,outcome,[3],inactive
same,outcome,[4],inactive
same,outcome,[5],inactive
same,outcome,[6],inactive
Cc1c(Cl)c(=O)oc2cc(OP(=O)(OCCCl)OCCCl)ccc12,Potency,[2],inactive
O=c1n(Cl)c(=O)n(Cl)c(=O)n1Cl,Potency,[2],inactive
COc1ccc(CN2CCNCC2)c(OC)c1OC,outcome,[1],inactive
same,Potency,[2],inactive
CCCOC(=O)Cc1ccc(OCC(=O)N(CC)CC)c(OC)c1,outcome,[1],inactive
same,Potency,[2],inactive
same,outcome,[3],inactive
same,outcome,[4],inactive
same,outcome,[5],inactive
same,outcome,[6],inactive
C#C[C@]1(O)CC[C@H]2[C@@H]3CCC4=CC(=O)CCC4=C3C=C[C@@]21CC,Potency,[2],10000 nM (active)
CC(Cc1ccccc1)NCCCCl (stereo not given),outcome,[1],inactive
same,Potency,[2],inactive
Cc1ccc([N+](=O)[O-])[c]2c1[O][Hg]2,Potency,[2],inactive
C[C@]12Cc3nonc3C[C@@H]1CC[C@@H]1[C@@H]2CC[C@@]2(C)[C@H]1CC[C@]2(C)O,outcome,[1],inactive
same,Potency,[2],inactive
CCCC[N+]1(C)[C@@H]2CC(OC(=O)[C@H](CO)c3ccccc3)C[C@H]1[C@@H]1O[C@@H]12 (stereo not given in full),outcome,[1],inactive
same,Potency,[2],inactive
same,outcome,[3],inactive
same,outcome,[4],inactive
same,outcome,[5],inactive
same,outcome,[6],inactive
CCCCC1C(=O)NC(=O)N(C2CCCCC2)C1=O (stereo not given),outcome,[1],inactive
same,Potency,[2],inactive
same,outcome,[3],inactive
same,outcome,[4],inactive
same,outcome,[5],inactive
same,outcome,[6],inactive
O=C(O)CCCCCCNC1c2ccccc2CCc2ccccc21,outcome,[1],inactive
same,Potency,[2],inactive
same,outcome,[3],inactive
same,outcome,[4],inactive
same,outcome,[5],inactive
same,outcome,[6],inactive
O=C(N[C@H]1N=C(c2ccccc2F)c2cccc3c2N(CC3)C1=O)c1cc2ccccc2[nH]1,outcome,[1],inactive
same,outcome,[3],inactive
same,outcome,[4],inactive
same,outcome,[5],inactive
same,outcome,[6],inactive
CC(C)C(Br)C(=O)NC(N)=O (stereo not given),outcome,[1],inactive
same,Potency,[2],inactive
CC(C(O)c1ccccc1)N(C)C/C=C/c1ccccc1 (stereo not given),outcome,[1],inactive
same,Potency,[2],inactive
COc1ccc2c(C(=O)c3ccc(Cl)cc3)c(C)n(CC(=O)O)c2c1,outcome,[1],inactive
same,Potency,[2],inactive
same,outcome,[3],inactive
same,outcome,[4],inactive
same,outcome,[5],inactive
Clc1ccc(CO/N=C(\Cn2ccnc2)c2ccc(Cl)cc2Cl)c(Cl)c1,outcome,[1],inactive
same,Potency,[2],inactive
Cc1cccc(Cc2cnc[nH]2)c1C,outcome,[1],inactive
same,Potency,[2],inactive
